HT1080NT lethal – qHTS for induction of synthetic lethality in tumor cells producing 2HG: qHTS for the HT-1080-NT fibrosarcoma cell line; HT-1080-NT fibrosarcoma viability, CellTiter-Glo ATP luminescence, 48 h; Potency, µM (highest dose often 46.1 µM), inactives show at the highest dose activity, negative = less viability, hits mostly cytotoxic; 360,000 tested, 1.6% active;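 further: NT is the 2HG producing partner of a matched IDH1 knockdown line; 0% = DMSO-treated cells and -100% = media-only wells without cells; nearly all actives have a fitted effect of over 55% in size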
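750 cells/well, RPMI + 5% FBS; 2 h settle, compound pin-transfer, 48 h at 37 degrees C. CellTiter-Glo 10 min RT, luminescence. Normalized to DMSO and media-only wells.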
TDP1 cell CPT – qHTS for Inhibitors of human tyrosyl-DNA phosphodiesterase 1 (TDP1): qHTS in cells in presence of CPT; chicken DT40 Tdp1-/-;hTDP1 cells + 20 nM CPT, ATP luminescence, 48 h; Potency, µM (top dose mostly 46.2 µM), for inactives: at the top dose activity change, negative = growth inhibition, actives largely listed as inhibitors; 420,000 tested, 12% active; AID 686979, 2013; further: nearly all actives have a fitted effect of over 55% in size
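Chicken DT40 Tdp1-/- cells complemented with human TDP1, 400 cells/well, exposed to compounds plus 20 nM camptothecin for at least 48 h at 37 C; viability read as ATP content by CellTiter-Glo luminescence.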
KB-V1 MDR tox – qHTS assay for MDR1-selective chemotherapeutics: Primary screen using the drug-selected MDR subline cells KB-V1. KB-V1 MDR cells viability, CellTiter-Glo, 72 h. Potency, µM (highest dose often 46.1 µM), most hits filed as cytotoxic. 400,000 tested, 3.4% active. AID 1347076, 2019; further: nearly all actives have a fitted effect of over 60% in size
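KB-V1 MDR subline cells in DMEM (phenol-red free, 10% FBS) exposed to compounds in qHTS concentration series for 72 h at 37 degrees C. Viability read by CellTiter-Glo luminescence; concentration-effect curves fitted after normalization and correction.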
HT1080 IDH1KD tx – qHTS for induction of synthetic lethality in tumor cells producing 2HG: qHTS for the HT-1080-IDH1KD cell line; HT-1080 IDH1 knockdown viability, ATP luminescence, 48 h; Potency, µM (highest dose often 46.1 µM), for inactives: top-dose activity, negative = toxicity, most hits filed as cytotoxic; 360,000 tested, 2% active;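 further: 0% = DMSO wells and -100% = cell-free medium wells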
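After a 2 h attachment period, IDH1KD HT-1080 cells took pin-transferred compound for 48 h at 37 °C; ATP-based luminescence after 10 min room-temperature reagent incubation reported viability.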
KB-3-1 tox – qHTS assay for MDR1-selective chemotherapeutics: Primary screen using the parental adenocarcinoma cell KB-3-1; KB-3-1 viability, CellTiter-Glo ATP luminescence, 72 h; 400,000 tested, 1.4% active; Potency, µM (titrated, usually from 46.1 µM), usual class: cytotoxic; further: nearly all actives have a fitted effect of over 60% in size
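Viability of parental KB-3-1 cells, measured by CellTiter-Glo luminescence, followed a 72 h incubation at 37 °C with pinned compounds in phenol-red-free DMEM containing 10% FBS.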
DT40 TDP1 no CPT – qHTS for Inhibitors of human tyrosyl-DNA phosphodiesterase 1 (TDP1): qHTS in cells in absence of CPT; DT40 Tdp1-/- hTDP1 cells, no CPT, ATP luminescence, 48 h; Potency, µM (top dose mostly 46.2 µM), for the others: at the top dose activity change, negative = growth inhibition, actives largely listed as inhibitors; 420,000 tested, 15% active; AID 686978, 2013; further: nearly all actives have a fitted effect of over 55% in size
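Stably hTDP1-transfected Tdp1-null chicken DT40 cells were treated with library compounds minus camptothecin and grown for at least 48 hr at 37 °C, after which cellular ATP was quantified by luminescence.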
The depositor's hits bear a star; i = inactive; ? = inconclusive; . = no result shown; [ ] = another dose, or the depositor's remark. Most compounds without a hit are left out; they make up all but 19% or so of the library. The call rests on the fitted dose curve; in most records, active means well fitted curve in the direction sought with a large enough effect; inconclusive means small, poorly fitted or top-dose-only effect, or another doubt; inactive means no such curve, though single readings can be large; an effect the other way counts as inactive or inconclusive. Unless noted, on the % scale 0 is the no-effect control and ±100 the full control effect; potency means the concentration at half of the fitted maximal effect.

SMILES	HT1080NT lethal	TDP1 cell CPT	KB-V1 MDR tox	HT1080 IDH1KD tx	KB-3-1 tox	DT40 TDP1 no CPT
Cc1nn(-c2ccc(N3CCCCC3)nn2)c(C)c1CCC(=O)NCc1ccc(OC(C)C)cc1	.	16µM*	.	.	.	16µM*
Cc1cc(=O)oc2cc(OCC(=O)N(C)C3CCS(=O)(=O)C3)c(Cl)cc12 (stereo not given)	-3%	6%	i	13%	i	3%
Cc1ccc(CN(C(=O)COc2cc(C)c(Cl)c(C)c2)c2ccccn2)o1	.	?	i	.	i	18µM*
CC(C)(C)NC(=O)c1ccc(NC(=O)c2ccccc2-c2ccccc2C(=O)O)cc1	0%	-10%	i	0%	i	-3%
CCOc1ccc(N2C(=O)C3ON(C)C(c4ccc([N+](=O)[O-])cc4)C3C2=O)cc1 (stereo not given)	6%	-11%	i	4%	i	-7%
Cn1c(SCc2ccc(Br)cc2)nc2c(c1=O)SCC2	-1%	18µM*	21µM*	-7%	21µM*	16µM*
COCCN1CCN(C(=O)c2cnn(-c3nccc(-c4ccccc4OC)n3)c2-c2ccco2)CC1	.	-1%[9.04 µM]	.	.	.	-10%
CCCCC(C(=O)NC1CCCC1)N(C(=O)c1snc(C(N)=O)c1N)c1ccc(C)cc1 (stereo not given)	0%	18µM*	i	-10%	i	?
O=S(=O)(NCCc1csc(-c2cccnc2)n1)c1ccc(Cl)s1	0%	12µM*	i	-6%	i	23µM*
Cc1ncc2c(c1CNC(=O)c1cncs1)CCN(C(=O)c1csc(-c3cccs3)n1)C2	.	5%[9.04 µM]	.	.	.	-14%
COc1ncnc(-c2ccccc2)c1-c1ccccc1	1%	?	i	-3%	i	15µM*
CSc1ccc(-c2nc3cccc(C)n3c2Nc2ccc3c(c2)OCO3)cc1	.	?	i	.	i	18µM*
CCOc1ccccc1N(CC(=O)NC1CCCCC1)S(=O)(=O)c1ccc(C)cc1	-8%	?	i	-11%	i	21µM*
O=C(CCS(=O)(=O)c1ccccc1)N(CCCN1CCOCC1)c1nc2c(F)cccc2s1	-6%	2.3µM*	?	?	?	2.9µM*
Cc1ccc(C)c(NC(=O)CSc2nnc(NC(=O)C3CC3)s2)c1	-3%	-5%	i	-4%	i	-11%
O=c1ccc(-c2ccccc2)nn1Cc1ccc(Cl)cc1	-1%	?	i	-6%	i	16µM*
Cc1cc(O)c(C(C)C)cc1N=Cc1cc([N+](=O)[O-])ccc1O	-21%	23µM*	i	-16%	i	16µM*
Cc1ccccc1-c1csc(C(C)(O)c2ccccc2)n1 (stereo not given)	-15%	-19%	i	-18%	i	-23%
COc1ccc(C(C)(O)c2nc(-c3ccc(OC)nc3)cs2)cc1 (stereo not given)	-22%	?	i	-12%	i	?
O=C(NCCN1CCCC1)c1ccc2c(c1)N(Cc1ccc(F)cc1)C(=O)c1ccccc1S2=O (stereo not given)	-13%	?	i	-9%	i	?
Cc1nnsc1-c1onc(C)c1C(=O)O/N=C/c1ccc(Cl)cc1	0%	?	i	-8%	i	2%
CCOC(=O)N1CCN(Cc2ccc3c(c2)CN(C(=O)c2ccc4ncccc4c2)CCO3)CC1	.	-11%[9.04 µM]	.	.	.	23µM*
Cc1ccc(-c2nc(S(=O)(=O)c3ccc(C)cc3)c(SCC(N)=O)o2)cc1	-8%	-5%	?	-22%	?	?
COc1ccc(N(C(=O)COc2c(C)cccc2C)S(=O)(=O)c2ccc(Cl)cc2)cc1	.	23µM*	i	.	i	?
Cc1ccc(C)c(N2CCN(C(=O)C3CCCN(S(=O)(=O)c4ccc5c(c4)oc(=O)n5C)C3)CC2)c1 (stereo not given)	.	16µM*	i	.	i	12µM*
SMILES	HT1080NT lethal	TDP1 cell CPT	KB-V1 MDR tox	HT1080 IDH1KD tx	KB-3-1 tox	DT40 TDP1 no CPT
O=C(NCCCc1nc2ccccc2n1Cc1ccc(F)cc1)C1CCCCC1	.	?	i	.	i	26µM*
COc1c(O)cc2c(-c3ccccc3)cc(=O)oc2c1OC	.	-3%	.	.	.	-13%
CCNC(=O)c1ccccc1NC(=O)c1cccc(S(=O)(=O)N2CCC(C)CC2)c1	-1%	?	16µM*	-17%	i	15µM*
CCOC(=O)C1CCCN(C(=O)CN2CCN(Cc3ccc(Cl)cc3)C2=O)C1 (stereo not given)	7%	-2%	i	6%	i	-10%
Cc1cc(C)cc(C(=O)Nc2ccc(-c3cn4cccnc4n3)cc2)c1	.	?	i	.	i	9.2µM*
CCOc1ccccc1Nc1nnc(SCC(=O)Nc2ccc3[nH]c(=O)[nH]c3c2)s1	17%	0%	i	7%	i	-13%
CCOCCc1nnc(NC(=O)C(=O)c2cc(C)n(-c3cccc(Cl)c3)c2C)s1	.	-20%	i	.	i	?
COC(=O)c1cccc(NC(=O)Nc2ccc(Cl)c(Cl)c2)c1	?	18µM*	15µM*	?	i	?
CCN(CC)S(=O)(=O)c1cccc(NC(=O)/C=C/c2ccc([N+](=O)[O-])cc2)c1	13%	-2%	i	2%	i	?
COc1cccc(CN(C)C(=O)c2cc(-c3ccc(F)cc3)nc3ccccc23)c1	-8%	21µM*	?	-5%	i	21µM*
CCOc1cccc(C(=O)Nc2ccc3oc(-c4ccncc4)nc3c2)c1	.	?	i	.	i	?
CCOC(=O)C1=CN(Cc2cccc(-c3ccc4c(c3)OCO4)c2)S(=O)(=O)N(C)C1C (stereo not given)	1%	?	i	3%	i	23µM*
CN(Cc1cccs1)c1ncnc2ccc(-c3ccc4cn(C)nc4c3)cc12	.	.	i	.	?	.
NCCc1c(-c2ccccc2)n(-c2ccccc2)c2ccccc12	15µM*	?	?	21µM*	i	?
CC(C)Cn1cc(NC(=O)N2CCN(c3cccc(C(F)(F)F)c3)CC2)c2ccccc2c1=O	.	15µM*	i	.	i	16µM*
